From PubChem BioAssay
ELG1 repair inh – inhibitors of ELG1-dependent DNA repair in HEK293T cells; HEK293T ELG1-luciferase reporter, luminescence, 16 h; DNA damage induced by 5-fluorouridine; Potency, µM (highest dose often 46.1 µM), actives largely listed as inhibitors; 2.3% of 330,000 active; AID 504467; note: nearly all actives have a fitted effect of over 55% in size
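Reporter activity after DNA damage by 5-fluorouridine is monitored. Compound-treated cells incubate 16 hr at 37 °C, then ONE-Glo is added for 30 min before luminescence reading.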
RORgamma inh – blocks mouse ROR gamma transcriptional activity | P51450 | Drosophila S2 Gal4-RORgamma UAS-luciferase reporter, 20 h | Potency, µM (highest dose often 53.6 µM), most hits filed as inhibitors | 5.4% of 310,000 active | AID 2551; note: nearly all actives have a fitted effect of over 60% in size
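Stably transfected Drosophila Schneider cells are the test system, with ROR gamma fused to Gal4 and luciferase under UAS control; luminescence is read after 20 hr of 700 uM copper sulfate induction at ambient temperature.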
Giardia killer – Giardia lamblia killing | 0.15% of 340,000 active | AID 540267 | Giardia lamblia trophozoite viability | activity change, % at 7.66 µM, hits read low; in the data active = activity change below about -80%; inconclusive = between about -30% and that limit;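 note: parasites exposed to compound for two days anaerobically before the ATP read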
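ATP-content bioluminescence gauges trophozoite survival. Cells (100/well) receive compound and incubate anaerobically for 48 hrs at 37 deg C; detection reagent follows for 15-30 min at room temperature.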
p53 reactivator – re-activators of mutant p53 | 0.063% of 320,000 active | Potency, µM (top dose mostly 92.2 µM), usual class: activators | H1299 p53-A138V BP100-luciferase reporter, luminescence, 24 h; note: nearly all actives have a fitted effect of over 45% in size
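p53-null H1299 cells stably carrying temperature-sensitive p53-A138V and a BP100-luciferase reporter were pinned with compounds (4-point, 1:5 series) and held 24 hrs at 37 deg C. Luminescence was read 10 min after detection reagent.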
Gal4-VP16 FLuc – Gal4-VP16 reporter inhibition counter-screen | Drosophila S2 Gal4-VP16 UAS-luciferase, luminescence, 20 h | Potency, µM (series often up to 53.6 µM), usual class: inhibitors | 3.5% of 310,000 active | AID 2546;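 note: Gal4-VP16 expression switched on by copper sulfate through the metallothionein promoter; nearly all actives have a fitted effect of over 50% in size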
BRCA1 expr up – activators of BRCA1 expression; MCF7-BRCA1-FFLuc reporter, luminescence, 48 h; response scale: scaled: vehicle 0%, 10 µM genistein 100%; Potency, µM (titrated, usually from 46.1 µM), actives largely listed as activators; AID 624202; 1.1% of 380,000 active; note: nearly all actives have a fitted effect of over 80% in size
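Using MCF7 cells harboring a BRCA1 firefly luciferase reporter, plated 2 h before compound pinning, the screen measured luminescence after 48 h incubation. Responses were normalized to DMSO and 10 microM genistein, then fitted for concentration-effect.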
ELG1 FLuc counter – luciferase inhibition in cell-free luciferin readout for ELG1 hits. shares compounds with ELG1 repair inh. 3% of 350 active. AID 624247. cell-free firefly luciferase luminescence counter-screen, ViewLux. Potency, µM (doses to about 46.1 µM), most hits filed as inhibitors
ELG1 Luc conf – human ELG1 repair inhibition, luciferase-tagged ELG1 confirmation | 68% of 670 active | Potency, µM (doses to about 46.1 µM), usual class: inhibitors | HEK293T ELG1-luciferase levels, luminescence; cells co-treated with 5-fluorouridine | shares compounds with ELG1 repair inh; note: nearly all actives have a fitted effect of over 55% in size
ELG1 MMS Luc – confirmation of human ELG1 repair inhibitors, MMS stimulated | shares compounds with ELG1 repair inh | HEK293T luciferase-tagged ELG1 level, MMS stimulated | Potency, µM (top dose mostly 46.1 µM), hits mostly inhibitors | 53% of 670 active; note: nearly all actives have a fitted effect of over 60% in size
ELG1 5FU viab – confirmation of ELG1 repair inhibitors: viability with 5FU. shares compounds with ELG1 repair inh. Potency, µM (top dose mostly 46.1 µM), hits mostly cytotoxic. 670 tested, under 10 active. cell viability with 5-FU, ELG1-dependent repair. AID 624250;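 note: ELG1-luc HEK293T cells cotreated with 5-fluorouridine at 10 µM final; viability measured 16 h after compound addition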
ELG1 MMS cell – confirmation of ELG1 repair inhibitors: viability with MMS; shares compounds with ELG1 repair inh; Cell viability with MMS, ELG1-dependent DNA repair; Potency, µM (series often up to 46.1 µM), usual class: cytotoxic; 33% of 670 active;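 note: ELG1-luc HEK293T cells co-treated with 10 µM MMS; viability read 16 h after compound addition; nearly all actives have a fitted effect of over 60% in size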
Cell viab unstim – affects unstimulated cell viability, ELG1 hit counter-screen. shares compounds with ELG1 repair inh. cell viability counter-screen, unstimulated, luminescence. Potency, µM (titrated, usually from 45.9 µM), usual class: cytotoxic. 8% of 900 active;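 note: compound exposure lasted 16 hours before reading; nearly all actives have a fitted effect of over 55% in size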
FLuc enzyme – firefly luciferase inhibition counter-screen; purified firefly luciferase, luminescence counter-screen; shares compounds with ELG1 repair inh; 10% of 350 active; Potency, µM (top dose mostly 57.5 µM), most hits filed as inhibitors
Each line names hits and unclear results; the compound was inactive in the other large screens (follow-up assays come after a bar, where shown). The list is not random: actives were taken first. Their share in the collection is about 7.6%. Unless noted, calls come from the whole dose curve; as a rule, active = well fitted curve in the direction sought with a large enough effect; inconclusive = small, poorly fitted or top-dose-only effect, or another doubt; inactive = no such curve, though single readings can be large; an effect the other way counts as inactive or inconclusive.

CCN(CC(=O)Nc1c(C(=O)OC)[nH]c2ccc(C)cc12)c1ccc2c(c1)OCO2	ELG1 repair inh 4.6µM | ELG1 Luc conf 7.1µM | ELG1 MMS Luc inconclusive | ELG1 5FU viab inconclusive | ELG1 MMS cell inactive | Cell viab unstim inconclusive
CN(C)c1cc2c3ccccc3ccc2c2ccccc12	none (no result: ELG1 repair inh, RORgamma inh, Giardia killer, p53 reactivator, Gal4-VP16 FLuc)
Cc1cccc(NC(=S)N(CCCN2CCCC2)Cc2cccn2Cc2ccc(Cl)cc2)c1	RORgamma inh inconclusive, p53 reactivator inconclusive, Gal4-VP16 FLuc inconclusive
CCN(CC)S(=O)(=O)c1ccc2c(c1)nc(SCC(=O)NCC1CCCO1)n2CC (stereo not drawn)	none (no result: RORgamma inh, Gal4-VP16 FLuc)
CCC[N+]1(CC#CCC(c2ccccc2)c2ccccc2)CCCCC1	ELG1 repair inh 2.3µM | ELG1 Luc conf inconclusive | ELG1 MMS Luc 2.2µM | ELG1 5FU viab inactive | ELG1 MMS cell 2.8µM | Cell viab unstim inconclusive
Cc1nn(-c2ccccc2)c(C)c1C(=O)OCC(=O)c1c(N)n(CC(C)C)c(=O)n(C)c1=O	ELG1 repair inh 3.3µM, Gal4-VP16 FLuc inconclusive | ELG1 Luc conf 4µM | ELG1 MMS Luc 0.79µM | ELG1 5FU viab inconclusive | ELG1 MMS cell 1.3µM | Cell viab unstim inconclusive
Cc1cc(C)cc(NC(=O)N2CCCC2C(=O)Nc2ccc(-n3cnnn3)cc2)c1 (stereo not drawn)	ELG1 repair inh inconclusive | ELG1 Luc conf inconclusive | ELG1 MMS Luc inactive | ELG1 5FU viab inconclusive | ELG1 MMS cell inactive | Cell viab unstim inactive
COc1ccccc1CN(Cc1nc2ccccc2c(=O)[nH]1)S(=O)(=O)c1ccc2ccccc2c1	ELG1 repair inh 3.7µM, RORgamma inh inconclusive | ELG1 Luc conf 7.9µM | ELG1 MMS Luc 6.3µM | ELG1 5FU viab inconclusive | ELG1 MMS cell 16µM | Cell viab unstim 18µM
Cc1ccc(NC(=O)c2ccc(OC(=O)c3ccco3)cc2)cc1	ELG1 repair inh inconclusive, p53 reactivator inconclusive, BRCA1 expr up inconclusive | ELG1 FLuc counter inactive | Cell viab unstim inactive | FLuc enzyme inactive
C=CCOc1ccn(C)c(=O)n1	none
Cc1ccc(NC(=O)c2csnn2)c(C)c1	ELG1 repair inh inconclusive, Gal4-VP16 FLuc inconclusive
Cc1nnn(C23CC4CC(CC(C4)C2)C3)n1	none (no result: ELG1 repair inh, p53 reactivator)
COc1ccc(CNC(=O)c2ccc(NC(=O)C3CCCO3)cc2)cc1 (stereo not drawn)	none (no result: Gal4-VP16 FLuc)
Cc1cnc([N+](=O)[O-])n1CCOC(=O)NC(=O)c1c(F)cccc1F	Giardia killer inconclusive
Brc1ccc(-c2cnco2)cc1	none
CC(=NNC(=O)c1cccs1)c1ccc2c(c1)OCCO2	ELG1 repair inh inconclusive, p53 reactivator inconclusive, BRCA1 expr up inconclusive (no result: RORgamma inh, Gal4-VP16 FLuc) | Cell viab unstim inconclusive
CCOc1cc(-c2noc(CCC(=O)NCCc3ccccc3)n2)ccc1OC	none (no result: p53 reactivator)
O=c1c2ccccc2nc(COc2ccccc2)n1/N=C/c1c[nH]c2ccccc12	ELG1 repair inh 2.3µM, RORgamma inh inconclusive | ELG1 Luc conf 6.3µM | ELG1 MMS Luc inactive | ELG1 5FU viab inconclusive | ELG1 MMS cell inactive | Cell viab unstim inconclusive
O=C(Nc1cc(Cl)ccc1Cl)c1ccc(OC(=O)c2ccco2)cc1	none | ELG1 FLuc counter inactive | Cell viab unstim inactive | FLuc enzyme inactive
O=C1c2cccc(OCc3ccc(F)cc3)c2CCN1Cc1ccc(F)cc1	ELG1 repair inh 4.1µM, RORgamma inh inconclusive, Gal4-VP16 FLuc inconclusive | ELG1 Luc conf 13µM | ELG1 MMS Luc 3.5µM | ELG1 5FU viab inactive | ELG1 MMS cell 3.1µM | Cell viab unstim inconclusive
COc1ccc(-c2nn(-c3ccccc3)cc2C(=O)NCC(c2cccs2)N2CCOCC2)cc1 (stereo not drawn)	ELG1 repair inh 4.6µM, Giardia killer inconclusive (no result: RORgamma inh, Gal4-VP16 FLuc) | ELG1 Luc conf 14µM | ELG1 MMS Luc inactive | ELG1 5FU viab inconclusive | ELG1 MMS cell inactive | Cell viab unstim inactive
Cc1nc2nc[nH]n2c(=O)c1NC(=O)CC12CC3CC(CC(C3)C1)C2	none
CCN(CC(=O)Nc1c(F)cccc1F)C(=O)c1ccc(C2SCCS2)cc1	none (no result: RORgamma inh, Gal4-VP16 FLuc)
CCOc1ccc(S(=O)(=O)N2CCN(C(=O)c3cc4c(s3)CCCC4)CC2)cc1	ELG1 repair inh inconclusive, RORgamma inh inconclusive
Cc1c(C(=O)Nc2ccc(F)cc2)oc2ccc(S(=O)(=O)N3CCC4(CC3)OCCO4)cc12	ELG1 repair inh 12µM | ELG1 FLuc counter inconclusive | ELG1 Luc conf 7.1µM | ELG1 MMS Luc 22µM | ELG1 5FU viab inconclusive | ELG1 MMS cell 25µM | Cell viab unstim inconclusive | FLuc enzyme inactive
CCC(C)NC(=O)c1oc2ccc(S(=O)(=O)N3CCC4(CC3)OCCO4)cc2c1C (stereo not drawn)	none | ELG1 FLuc counter inactive | ELG1 Luc conf 16µM | ELG1 MMS Luc inconclusive | ELG1 5FU viab inactive | ELG1 MMS cell inactive | Cell viab unstim inactive | FLuc enzyme inactive
COc1cc(/C=C(\C#N)C(=O)Nc2cccc(C(=O)O)c2)ccc1OCc1ccc(F)cc1	ELG1 repair inh inconclusive, p53 reactivator inconclusive, BRCA1 expr up 11µM | Cell viab unstim inactive
Cc1ccc(S(=O)(=O)N2CCCCC2c2cccnc2)c(C)c1C (stereo not drawn)	ELG1 repair inh 0.82µM | ELG1 FLuc counter inactive | ELG1 Luc conf 0.014µM | ELG1 MMS Luc 14µM | ELG1 5FU viab inactive | ELG1 MMS cell 20µM | Cell viab unstim inconclusive | FLuc enzyme inactive
C=CCn1c(SCC(=O)N2CC(=O)Nc3ccccc32)nc2scc(-c3ccccc3)c2c1=O	ELG1 repair inh 1.6µM | ELG1 Luc conf 22µM | ELG1 MMS Luc inactive | ELG1 5FU viab inactive | ELG1 MMS cell inactive | Cell viab unstim inconclusive
COc1ccc(-c2nnc3ccc(SCC(=O)Nc4nc5ccccc5s4)nn23)cc1OC	ELG1 repair inh 0.52µM | ELG1 FLuc counter inactive | ELG1 Luc conf 0.63µM | ELG1 MMS Luc inactive | ELG1 5FU viab inconclusive | ELG1 MMS cell inactive | Cell viab unstim inconclusive | FLuc enzyme inconclusive
